Columns and labels:
Settings in all cases: concentration: 1 μM, replicates: in singlicate; n = 1
FYN = test system: FYN
GAK = test system: GAK
GCN2(Kin.Dom.2,S808G) = test system: T1, GCN2(Kin.Dom.2,S808G)
T1 construct: gene EIF2AK4

GRK1 = test system: GRK1
GRK2 = test system: T2, GRK2
T2 construct: gene ADRBK1

GRK3 = test system: T3, GRK3
T3 construct: gene ADRBK2

GRK4 = test system: GRK4
GRK7 = test system: GRK7
GSK3A = test system: GSK3A
GSK3B = test system: GSK3B
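Note: KINOMEscan kinase panel screen.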

NCCC(NC(=O)c1cc(Br)c(-c2ccnc3[nH]ccc23)s1)c1ccccc1.O=C(O)C(F)(F)F.O=C(O)C(F)(F)F (stereo not drawn) [GSK1307810]
%Inh (FYN): 0%
%Inh (GAK): 83%
%Inh (GCN2(Kin.Dom.2,S808G)): 0%
%Inh (GRK1): 100%
%Inh (GRK2): 82%
%Inh (GRK3): 96.4%
%Inh (GRK4): 72%
%Inh (GRK7): 89%
%Inh (GSK3A): 0%
%Inh (GSK3B): 20%

Cc1cccc(Nc2nc(N[C@H]3CCCC[C@H]3N)ncc2C(N)=O)c1.Cl [GSK986310]
%Inh (FYN): 52%
%Inh (GAK): 55%
%Inh (GCN2(Kin.Dom.2,S808G)): 72%
%Inh (GRK1): 0%
%Inh (GRK2): 0%
%Inh (GRK3): 17%
%Inh (GRK4): 6%
%Inh (GRK7): 1%
%Inh (GSK3A): 24%
%Inh (GSK3B): 19%

CC(C)c1nc(-c2cccc(NS(=O)(=O)c3c(F)cccc3F)c2)c(-c2ccnc(Nc3ccc(N4CCOCC4)nc3)n2)s1.Cl [GSK1723980]
%Inh (FYN): 98.6%
%Inh (GAK): 91.2%
%Inh (GCN2(Kin.Dom.2,S808G)): 100%
%Inh (GRK1): 9%
%Inh (GRK2): 0%
%Inh (GRK3): 0%
%Inh (GRK4): 0%
%Inh (GRK7): 0%
%Inh (GSK3A): 74%
%Inh (GSK3B): 15%

Cc1cc(-c2ccnc(Nc3cccc(C#N)c3)n2)cc(C)c1O [GSK1440913]
%Inh (FYN): 0%
%Inh (GAK): 79%
%Inh (GCN2(Kin.Dom.2,S808G)): 0%
%Inh (GRK1): 6%
%Inh (GRK2): 0%
%Inh (GRK3): 0%
%Inh (GRK4): 90.7%
%Inh (GRK7): 0%
%Inh (GSK3A): 93.8%
%Inh (GSK3B): 26%

COc1cccc(NC(=O)NCCNc2ccnc(Nc3ccc(F)cc3)n2)c1 [GSK1379879]
%Inh (FYN): 0%
%Inh (GAK): 0%
%Inh (GCN2(Kin.Dom.2,S808G)): 0%
%Inh (GRK1): 0%
%Inh (GRK2): 0%
%Inh (GRK3): 68%
%Inh (GRK4): 0%
%Inh (GRK7): 0%
%Inh (GSK3A): 11%
%Inh (GSK3B): 16%

CCn1cnc2c(NCc3ccccc3)ncnc21 [SKF-96418]
%Inh (FYN): 0%
%Inh (GAK): 0%
%Inh (GCN2(Kin.Dom.2,S808G)): 0%
%Inh (GRK1): 39%
%Inh (GRK2): 0%
%Inh (GRK3): 0%
%Inh (GRK4): 6%
%Inh (GRK7): 0%
%Inh (GSK3A): 0%
%Inh (GSK3B): 35%

Nc1ncc(-c2cn[nH]c2)c2scc(-c3ccc4c(c3)CCN4C(=O)Cc3ccccc3)c12 [GSK2593067]
%Inh (FYN): 65%
%Inh (GAK): 32%
%Inh (GCN2(Kin.Dom.2,S808G)): 97.8%
%Inh (GRK1): 10%
%Inh (GRK2): 0%
%Inh (GRK3): 0%
%Inh (GRK4): 0%
%Inh (GRK7): 0%
%Inh (GSK3A): 2%
%Inh (GSK3B): 11%

N#CC1(c2cccc(C(=O)Nc3cccc(Oc4ccc5nc(NC(=O)C6CC6)sc5n4)c3)c2)CC1
%Inh (FYN): 92%
%Inh (GAK): 0%
%Inh (GCN2(Kin.Dom.2,S808G)): 0%
%Inh (GRK1): 12%
%Inh (GRK2): 0%
%Inh (GRK3): 0%
%Inh (GRK4): 0%
%Inh (GRK7): 0%
%Inh (GSK3A): 24%
%Inh (GSK3B): 0%

Cc1ccc(O)cc1Nc1ccnc2ccc(C(C)(C)C)cc12 [GW856805]
%Inh (FYN): 96.5%
%Inh (GAK): 61%
%Inh (GCN2(Kin.Dom.2,S808G)): 5%
%Inh (GRK1): 28%
%Inh (GRK2): 0%
%Inh (GRK3): 28%
%Inh (GRK4): 17%
%Inh (GRK7): 37%
%Inh (GSK3A): 0%
%Inh (GSK3B): 28%

From article PMC5540273 (PLoS ONE, 2017)
